The record followed here is PubChem BioAssay (NCI).

Holding throughout (assay): NCI-60 one-dose screen, 48 h (100 = growth as untreated, 0 = no growth, -100 = all killed)
In one assay the test system is NCI-H23 lung. To be noted: 10 µM unless noted.
The subject of another assay is NCI-H322M lung. Particulars: 10 µM unless noted.
For the next assay, the system named is HOP-62 NSCLC. To be noted: 10 µM unless noted.
For a further assay, the system named is NCI-H460 lung. To be noted: 10 µM unless noted.
The subject of a further assay is HOP-92 NSCLC. Particulars: 10 µM unless noted.
In the next assay the test system is NCI-H522 lung. Particulars: 10 µM.
The next assay concerns A549/ATCC NSCLC. To be noted: 10 µM unless noted.
The next assay deals with 786-0 renal. Particulars: 10 µM unless noted.
In another assay the test system is COLO 205 colon. To be noted: 10 µM unless noted.

This is part of a sample that, as a whole, favours compounds with a hit. Of some 83,000 tested, about 20% had one in any assay.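 Single-concentration screen, 48 h exposure, 96-well plates. Endpoint: percent growth. Below 10 = active.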 Values without a mark were called inactive. Calls of active or inactive are those of the source.

With `COc1c(O)c2c3c(c1OC)-c1ccccc1CC3N(S(=O)(=O)c1ccc(C)cc1)CC2` (configuration not stated), the growth in the assay with NCI-H23 lung was 41.2%; in the assay with NCI-H322M lung it was 53%; in the assay with HOP-62 NSCLC, 41.6%; in the assay on NCI-H460 lung, 23.3%; in the assay with HOP-92 NSCLC, 59.8%; with NCI-H522 lung, 19.9%. The growth in the assay on A549/ATCC NSCLC is 44.1%; in the assay on 786-0 renal, 75.8%.

For the molecule `COC(=O)c1c2c(c(C)[n+]([O-])c1C)C(=O)C=C(NCc1ccc(F)cc1)C2=O`, the growth is -46.2% (active) in the assay on NCI-H23 lung; -6.43% (active) with NCI-H322M lung; -6.11% (active) with HOP-62 NSCLC; -0.65% (active) in the assay with NCI-H460 lung; -41.1% (active) in the assay with HOP-92 NSCLC; -15.1% (active) with NCI-H522 lung. The results for the growth in the assay with A549/ATCC NSCLC and with 786-0 renal were -22.7% (active) and 5.86% (active), respectively.

Regarding `COc1cc(Cn2cc(F)c(=O)[nH]c2=O)cc(OC)c1`, the growth is 103% [50 µM] with NCI-H23 lung; 99% [50 µM] with NCI-H322M lung; 88.2% [50 µM] in the assay with HOP-62 NSCLC; 103% [50 µM] with NCI-H460 lung; 101% [50 µM] in the assay on HOP-92 NSCLC; 102% [50 µM] in the assay with A549/ATCC NSCLC. Also, the growth in the assay with 786-0 renal was 97.5% [50 µM]; in the assay on COLO 205 colon, 117% [50 µM].

For the molecule `CCCCCCCC/C=C\CCCCCCCCOc1cccc(CC(=O)NCC[N+]2(C)CCCC2)c1`, the growth in the assay on NCI-H23 lung is 75.9%; in the assay with NCI-H322M lung it was 99.5%; in the assay on HOP-62 NSCLC, 69.5%; with NCI-H460 lung it was 54.3%; in the assay with HOP-92 NSCLC, 92.7%; with NCI-H522 lung, 68.6%. For the same molecule, the values for the growth in the assay with A549/ATCC NSCLC and in the assay with 786-0 renal were 95% and 93.9%, respectively.

In the case of `Cc1ccc(S(=O)(=O)N2CCc3ccc(O)c4c3C2CCc2ccccc2-4)cc1` (configuration not stated), the growth in the assay with NCI-H23 lung was 95.9%; in the assay with NCI-H322M lung it was 99.1%; in the assay with HOP-62 NSCLC, 106%; in the assay with NCI-H460 lung, 108%; in the assay on HOP-92 NSCLC, 116%; in the assay with NCI-H522 lung, 82.4%. The growth is 102% in the assay with A549/ATCC NSCLC and 100% in the assay with 786-0 renal.

As for `O=C1/C(=C/c2ccccc2F)CNC/C1=C\c1ccccc1F`, the growth was -48.3% (active) in the assay with NCI-H23 lung; 14.8% in the assay on NCI-H322M lung; -63.6% (active) in the assay on HOP-62 NSCLC; -29.7% (active) in the assay with NCI-H460 lung; 16.6% in the assay on HOP-92 NSCLC; -61.1% (active) in the assay on NCI-H522 lung. The growth in the assay on A549/ATCC NSCLC was -11.1% (active); with 786-0 renal, -92.8% (active).

In the case of `COc1ccc(-c2cc(=O)oc3c4c(ccc23)OCN(Cc2ccc(F)cc2)C4)cc1`, the growth is 41.2% in the assay on NCI-H23 lung; 75.9% in the assay on NCI-H322M lung; 80% in the assay on HOP-62 NSCLC; 61.8% with NCI-H460 lung; 47.8% in the assay with HOP-92 NSCLC; 69.6% in the assay on A549/ATCC NSCLC. The growth in the assay on 786-0 renal is 65.7%; with COLO 205 colon, 64.2%.

As to `COC(=O)c1c2c(c(C)[n+]([O-])c1C)C(=O)C(NCc1ccc(O)cc1)=CC2=O`, the growth was -57.4% (active) with NCI-H23 lung; 0.623% (active) in the assay with NCI-H322M lung; -7.28% (active) in the assay with HOP-62 NSCLC; -3.38% (active) with NCI-H460 lung; 34% with HOP-92 NSCLC; -33.2% (active) with NCI-H522 lung. The growth with A549/ATCC NSCLC is 4.46% (active); in the assay with 786-0 renal, 7.96% (active).

As for `O=C(N/N=C/c1ccc2c(c1)OCO2)c1cnn2c1NC(c1ccccc1)C2` (configuration not stated), the growth with NCI-H23 lung is 57.1%; in the assay on NCI-H322M lung it was 59.6%; with HOP-62 NSCLC, 60.5%; in the assay on NCI-H460 lung, 30.1%; with HOP-92 NSCLC it was 73.7%; in the assay on NCI-H522 lung, 45.7%. In addition, the growth in the assay with A549/ATCC NSCLC is 45%; in the assay on 786-0 renal, 78.9%.

As to `COc1ccc(C2=NOC(CC(=O)N(CCO)CCO)C2)cc1OC1CCCC1` (configuration not stated), the growth was 99.9% in the assay on NCI-H23 lung; 107% in the assay on NCI-H322M lung; 102% in the assay with HOP-62 NSCLC; 103% in the assay with NCI-H460 lung; 94.1% in the assay with HOP-92 NSCLC; 98.3% in the assay with NCI-H522 lung. The growth in the assay on A549/ATCC NSCLC was 95.5%; with 786-0 renal, 92.7%.

Consider `O=S(=O)(Nc1ccccc1Cl)c1ccc(-c2cnc(C3CC3)o2)cc1`, for which the growth in the assay on NCI-H23 lung is 39.9%; with NCI-H322M lung, 42.3%; in the assay with HOP-62 NSCLC, 34.1%; in the assay with NCI-H460 lung, 18%; in the assay with HOP-92 NSCLC, 37.1%; in the assay with NCI-H522 lung, 10.9%. Moreover, the values for the growth in the assay on A549/ATCC NSCLC and in the assay on 786-0 renal were 31.4% and 51.1%, respectively.

On to `COc1ccc(/C=N/OCC(O)CN2CCC(O)CC2)cc1OC1CCCC1` (configuration not stated), for which the growth with NCI-H23 lung is 106%; with NCI-H322M lung, 108%; in the assay with HOP-62 NSCLC, 103%; with NCI-H460 lung, 106%; in the assay on HOP-92 NSCLC, 98.2%; in the assay on NCI-H522 lung, 99.2%. Moreover, the growth in the assay on A549/ATCC NSCLC was 101%; in the assay on 786-0 renal it was 102%.

Turning to `COc1ccc(/C=N/NC(=O)c2cnn(CC(O)Cc3ccccc3)c2N)cc1OC1CCCC1` (configuration not stated), the growth in the assay on NCI-H23 lung was 93.2%; in the assay on NCI-H322M lung, 103%; with HOP-62 NSCLC it was 85.5%; in the assay on NCI-H460 lung it was 98.5%; in the assay with HOP-92 NSCLC it was 86.5%; in the assay with NCI-H522 lung it was 92.7%. The growth was 96.3% with A549/ATCC NSCLC and 97.9% in the assay on 786-0 renal.

Take `Nc1c(Br)cc(Br)cc1-c1n[nH]c(=O)[nH]c1=O`: the growth with NCI-H23 lung is 91.3%; with NCI-H322M lung it was 109%; in the assay with HOP-62 NSCLC, 93.5%; with NCI-H460 lung it was 102%; with HOP-92 NSCLC, 54.6%; in the assay with A549/ATCC NSCLC, 113%. Besides, the growth in the assay on 786-0 renal is 100%; in the assay with COLO 205 colon, 102%.
